Experimental data: PubChem BioAssay (EPA / NIEHS)
Values joined by “and” are separate entries in the source; they are usually repeats but may differ in a detail not shown here. Identical values can stand only once. Records with an inconclusive call do not appear. Some compounds were tested as several samples or in several runs, with calls that do not always agree. Active and inactive are the calls of the source. How the source made its calls: active means hit-call score of the fitted dose curve at least 0.9, where 1 is the maximum; inconclusive means response in the unintended direction; inactive means score below 0.9.

Key:
[1] = target: zebrafish Thyroid Hormone Receptor alpha (TRa), thraa (gene 30670) (UniProt Q98867); assay: ATG_zfTRa_XSP1: Attagene TRANS-FACTORIAL Multi-Species (XSP1) HepG2 Assay for zebrafish Thyroid Hormone Receptor alpha (TRa) (AID 2283807)
Procedure, shortened: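 HepG2 cells transiently transfected with GAL4-UAS reporter units including a zebrafish TRa–Gal4 chimera, dosed 24 h with 3 nM 6-alpha-fluorotestosterone present. Reporter mRNA quantified by RT-PCR and capillary electrophoresis; gain versus DMSO.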

[2] = target: human Thyroid hormone Receptor beta (TRb), THRB (gene 7068) (UniProt P10828); assay: ATG_hTRb_XSP1: Attagene TRANS-FACTORIAL Multi-Species (XSP1) HepG2 Assay for human Thyroid hormone Receptor beta (TRb) (AID 2283808)
Procedure, shortened: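 HepG2 cells transiently transfected with reporter units driving GAL4-UAS reporters for chimeric NR-Gal4 proteins; 24 h chemical exposure with 3 nM 6-alpha-fluorotestosterone present. Reporter mRNA quantified by RT-PCR and capillary electrophoresis, gain of signal versus DMSO.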

[3] = target: zebrafish Thyroid Hormone Receptor beta (TRb), thrb (gene 30607) (UniProt Q9PVE4); assay: ATG_zfTRb_XSP1: Attagene TRANS-FACTORIAL Multi-Species (XSP1) HepG2 Assay for zebrafish Thyroid Hormone Receptor beta (TRb) (AID 2283809)
Procedure, shortened: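 HepG2 cells transiently transfected with multiplexed GAL4-UAS reporter units expressing chimeric zebrafish TRb–Gal4. Dosed 24 h with 3 nM 6-alpha-fluorotestosterone present; reporter mRNA measured by RT-PCR, HpaI digestion and capillary electrophoresis; gain of signal versus DMSO.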

[4] = ATG_M_06_XSP2: Attagene TRANS-FACTORIAL Multi-Species (XSP2) HepG2 Assay for M06 Transcription Factor (Internal Marker) (AID 2283811);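 further: hits are increases in signal above the DMSO baseline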
Procedure, shortened: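 HepG2 cells transiently transfected with GAL4-UAS multiple reporter units, medium containing 3 nM 6-alpha-fluorotestosterone and 1.5 nM norgestrel; reporter mRNA measured 24 hours post-dosing by RT-PCR and capillary electrophoresis. Internal background marker, gain of signal vs DMSO.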

[5] = system: turtle Estrogen Receptor (ERa), gene 101933533; assay: ATG_trERa_XSP2: Attagene TRANS-FACTORIAL Multi-Species (XSP2) HepG2 Assay for turtle Estrogen Receptor (ERa) (AID 2283812);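 further: human HepG2 liver cells transiently expressing turtle ERa-Gal4 chimeric receptor; actives raise reporter signal above DMSO so AC50 reflects agonist activity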
Procedure, shortened: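 HepG2 cells transiently transfected with GAL4-UAS reporter units expressing turtle ERa-Gal4 chimera. Reporter mRNA measured after 24 h dosing by RT-PCR, fluorescent labelling and capillary electrophoresis; gain of signal fitted versus DMSO.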

[6] = target: Estrogen receptor beta (Homo sapiens) (UniProt Q92731); assay: ATG_hERb_XSP2: Attagene TRANS-FACTORIAL Multi-Species (XSP2) HepG2 Assay for human Estrogen Receptor (ERb) (AID 2283813);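 further: actives raise reporter mRNA above DMSO so AC50 reflects agonist induction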
Procedure, shortened: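 HepG2 cells transiently transfected with GAL4-UAS reporter units and chimeric human ERb-Gal4, 24 h exposure. Reporter mRNA quantified by RT-PCR with FAM labelling, HpaI digestion and capillary electrophoresis; gain of signal versus DMSO.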

[7] = target: chicken Estrogen Receptor (ERa), ESR1 (gene 396099) (UniProt P06212); assay: ATG_chERa_XSP2: Attagene TRANS-FACTORIAL Multi-Species (XSP2) HepG2 Assay for chicken Estrogen Receptor (ERa) (AID 2283817);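 further: actives raise reporter signal above DMSO so AC50 reflects ER activation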
Procedure, shortened: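 Transiently transfected HepG2 cells expressing chimeric chicken ERa-GAL4 reporter units, dosed 24 h with 3 nM 6-alpha-fluorotestosterone and 1.5 nM norgestrel present. Reporter mRNA measured by RT-PCR and capillary electrophoresis; gain-of-signal fitted relative to DMSO.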

[8] = system: frog Estrogen Receptor (ER), gene 398734; assay: ATG_frER1_XSP2: Attagene TRANS-FACTORIAL Multi-Species (XSP2) HepG2 Assay for frog Estrogen Receptor (ER) (AID 2283821);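 further: hits raise reporter mRNA above DMSO baseline so potency means agonist or activator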
Procedure, shortened: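 HepG2 cells transiently transfected with GAL4-UAS reporter units expressing a chimeric frog ER-Gal4 protein; 24 h exposure. Reporter mRNA quantified by RT-PCR, fluorescent labelling and capillary electrophoresis; gain of signal fitted against DMSO baseline.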

[9] = system: zebrafish Estrogen Receptor (ER2b), gene 317733; assay: ATG_zfER2b_XSP2: Attagene TRANS-FACTORIAL Multi-Species (XSP2) HepG2 Assay for zebrafish Estrogen Receptor (ER2b) (AID 2283823);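 further: fitted upward as reporter gain over DMSO so potency reflects activation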
Procedure, shortened: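 Transcriptional induction measured as reporter mRNA (RT-PCR, fluorescent capillary electrophoresis) in transiently transfected HepG2 cells after 24 h dosing; DMSO served as negative control and baseline.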

[10] = system: zebrafish Androgen Receptor (AR), gene 100005148; assay: ATG_zfAR_XSP2: Attagene TRANS-FACTORIAL Multi-Species (XSP2) HepG2 Assay for zebrafish Androgen Receptor (AR) (AID 2283825);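 further: hits raise reporter mRNA above DMSO so AC50 reflects agonist-type gain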
Procedure, shortened: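 Zebrafish AR–GAL4 chimera transiently expressed with GAL4-UAS reporter in HepG2 cells, co-stimulated with 3 nM 6-alpha-fluorotestosterone and 1.5 nM norgestrel; 24 h dosing, reporter mRNA read by RT-PCR/capillary electrophoresis versus DMSO.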

[11] = target: GAL4 Transcription Factor (Internal Marker), GAL4 (gene 855828) (UniProt P04386); assay: ATG_GAL4_XSP2: Attagene TRANS-FACTORIAL Multi-Species (XSP2) HepG2 Assay for GAL4 Transcription Factor (Internal Marker) (AID 2283814);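 further: GAL4 reporter mRNA background control in MRTU transfected cells not a receptor target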
Procedure, shortened: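 HepG2 cells transiently transfected with GAL4-UAS reporter units, stimulated with 3 nM 6-alpha-fluorotestosterone plus 1.5 nM norgestrel, dosed 24 h. Reporter mRNA by RT-PCR/capillary electrophoresis; gain-of-signal fit versus DMSO, background control.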

[12] = target: zebrafish Estrogen Receptor (ER1), esr1 (gene 259252) (UniProt P57717); assay: ATG_zfER1_XSP2: Attagene TRANS-FACTORIAL Multi-Species (XSP2) HepG2 Assay for zebrafish Estrogen Receptor (ER1) (AID 2283816)
Procedure, shortened: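 HepG2 cells transiently transfected with a GAL4-UAS reporter and a chimeric zebrafish ER1-Gal4 construct, dosed 24 h. Reporter mRNA quantified by RT-PCR, labelling, HpaI digestion and capillary electrophoresis, relative to DMSO.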

[13] = system: zebrafish Estrogen Receptor (ER2a), gene 317734; assay: ATG_zfER2a_XSP2: Attagene TRANS-FACTORIAL Multi-Species (XSP2) HepG2 Assay for zebrafish Estrogen Receptor (ER2a) (AID 2283818);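 further: hits raise reporter mRNA so AC50 reflects activation of zebrafish ER2a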
Procedure, shortened: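 HepG2 cells transiently transfected with GAL4-UAS reporter units and chimeric zebrafish ER2a-Gal4, exposed 24 h; medium contains 3 nM 6-alpha-fluorotestosterone and 1.5 nM norgestrel. Reporter mRNA quantified by RT-PCR, HpaI digestion, capillary electrophoresis; gain versus DMSO.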

[14] = system: frog Estrogen Receptor (ER2), gene 100174814; assay: ATG_frER2_XSP2: Attagene TRANS-FACTORIAL Multi-Species (XSP2) HepG2 Assay for frog Estrogen Receptor (ER2) (AID 2283828)
Procedure, shortened: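 HepG2 cells transiently transfected with multiplexed GAL4-UAS reporter units expressing chimeric frog ER2–Gal4 protein; reporter mRNA measured 24 h after chemical dosing by RT-PCR, fluorescent labeling and capillary electrophoresis. Gain-of-signal fitted relative to DMSO baseline.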

[15] = target: Peroxisome proliferator-activated receptor gamma (Homo sapiens) (UniProt P37231); assay: ATG_hPPARg_XSP2: Attagene TRANS-FACTORIAL Multi-Species (XSP2) HepG2 Assay for human Peroxisome Proliferator-activated Receptor gamma (PPARg) (AID 2283829);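 further: actives raise reporter mRNA above DMSO so AC50 reflects PPARg activation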
Procedure, shortened: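 Human HepG2 cells carried transiently transfected Gal4 reporter units and were treated with chemical for 24 h alongside androgen-receptor stimulants (3 nM 6-alpha-fluorotestosterone, 1.5 nM norgestrel). Reporter transcripts were detected by RT-PCR with capillary electrophoresis, analysed in the positive direction against DMSO.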

[16] = ATG_XTT_Cytotoxicity_XSP1: Cytotoxicity Assessment in the Attagene TRANS-FACTORIAL Multi-Species (XSP1) HepG2 Assay (AID 2283810)
Procedure, shortened: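 XTT viability readout taken at 24 hours post-dosing in HepG2 liver cells co-treated with 3 nM 6-alpha-fluorotestosterone. Signal loss relative to DMSO controls reflects cytotoxicity.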

[17] = system: turtle Androgen Receptor (AR), gene 101947425; assay: ATG_trAR_XSP2: Attagene TRANS-FACTORIAL Multi-Species (XSP2) HepG2 Assay for turtle Androgen Receptor (AR) (AID 2283815)
Procedure, shortened: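 HepG2 cells transiently transfected with GAL4-UAS reporter units for chimeric NR-Gal4 receptors; 24 h dosing in presence of 3 nM 6-alpha-fluorotestosterone and 1.5 nM norgestrel. Reporter mRNA by RT-PCR and capillary electrophoresis, gain of signal versus DMSO.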

[18] = system: chicken Androgen Receptor (AR), gene 422165; assay: ATG_chAR_XSP2: Attagene TRANS-FACTORIAL Multi-Species (XSP2) HepG2 Assay for chicken Androgen Receptor (AR) (AID 2283819);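 further: hits raise reporter mRNA above DMSO so potency is for activation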
Procedure, shortened: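 HepG2 cells transiently transfected with chicken AR–GAL4 chimeric reporter constructs, stimulated with 3 nM 6-alpha-fluorotestosterone plus 1.5 nM norgestrel, dosed 24 h. Reporter mRNA quantified by RT-PCR and capillary electrophoresis; gain of signal fitted versus DMSO.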

[19] = system: frog Androgen Receptor (AR), gene 399456; assay: ATG_frAR_XSP2: Attagene TRANS-FACTORIAL Multi-Species (XSP2) HepG2 Assay for frog Androgen Receptor (AR) (AID 2283824);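 further: actives raise reporter signal above DMSO so AC50 reflects agonist-like induction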
Procedure, shortened: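 HepG2 cells transiently transfected with GAL4-UAS reporter units and frog (Xenopus laevis) AR-Gal4 chimera; reporter mRNA measured 24 h after dosing by RT-PCR and capillary electrophoresis. Gain of signal fitted relative to DMSO baseline.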

[20] = target: Estrogen receptor (Homo sapiens) (UniProt P03372); assay: ATG_hERa_XSP2: Attagene TRANS-FACTORIAL Multi-Species (XSP2) HepG2 Assay for human Estrogen Receptor (ERa) (AID 2283827)
Procedure, shortened: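 HepG2 cells transiently transfected with multiplexed GAL4-UAS reporters driven by chimeric receptor-Gal4 proteins, dosed 24 h with 3 nM 6-alpha-fluorotestosterone and 1.5 nM norgestrel present. Reporter mRNA by RT-PCR and capillary electrophoresis; gain-of-signal fit versus DMSO.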

Measured: AC50

chicken Estrogen Receptor (ERa), ESR1 (gene 396099), sequence (P06212 whole entry, looked up, the tested form may be a part): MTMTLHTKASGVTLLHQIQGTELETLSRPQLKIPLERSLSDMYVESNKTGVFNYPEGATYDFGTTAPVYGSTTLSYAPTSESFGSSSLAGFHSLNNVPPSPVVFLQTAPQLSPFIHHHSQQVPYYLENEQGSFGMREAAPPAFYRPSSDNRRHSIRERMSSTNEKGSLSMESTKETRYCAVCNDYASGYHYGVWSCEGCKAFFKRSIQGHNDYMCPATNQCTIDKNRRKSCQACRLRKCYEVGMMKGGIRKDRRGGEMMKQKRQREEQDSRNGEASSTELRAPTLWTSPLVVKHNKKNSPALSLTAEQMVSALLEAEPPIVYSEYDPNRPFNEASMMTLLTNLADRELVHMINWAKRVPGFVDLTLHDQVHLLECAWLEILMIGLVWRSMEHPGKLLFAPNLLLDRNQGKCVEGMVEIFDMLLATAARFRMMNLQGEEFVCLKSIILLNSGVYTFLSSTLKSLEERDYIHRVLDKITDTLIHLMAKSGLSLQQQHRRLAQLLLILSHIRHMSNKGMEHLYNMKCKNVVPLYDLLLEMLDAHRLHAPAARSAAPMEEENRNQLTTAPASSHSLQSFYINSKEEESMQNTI
Estrogen receptor beta (Homo sapiens), sequence (Q92731 whole entry, looked up, the tested form may be a part): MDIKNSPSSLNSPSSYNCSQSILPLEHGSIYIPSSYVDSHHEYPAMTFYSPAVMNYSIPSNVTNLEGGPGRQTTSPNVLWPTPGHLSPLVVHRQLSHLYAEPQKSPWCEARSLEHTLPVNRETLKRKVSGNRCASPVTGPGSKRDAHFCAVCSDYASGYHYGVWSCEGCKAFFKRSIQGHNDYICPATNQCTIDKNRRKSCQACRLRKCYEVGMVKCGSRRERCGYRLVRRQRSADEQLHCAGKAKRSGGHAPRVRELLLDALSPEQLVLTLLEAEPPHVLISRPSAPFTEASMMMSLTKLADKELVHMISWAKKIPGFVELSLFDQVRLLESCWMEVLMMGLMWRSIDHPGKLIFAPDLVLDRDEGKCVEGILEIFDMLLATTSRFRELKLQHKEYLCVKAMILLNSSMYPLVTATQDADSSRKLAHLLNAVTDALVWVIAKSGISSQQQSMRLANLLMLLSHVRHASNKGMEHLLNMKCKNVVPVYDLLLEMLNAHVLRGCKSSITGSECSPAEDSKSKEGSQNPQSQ
Peroxisome proliferator-activated receptor gamma (Homo sapiens), sequence (P37231 whole entry, looked up, the tested form may be a part): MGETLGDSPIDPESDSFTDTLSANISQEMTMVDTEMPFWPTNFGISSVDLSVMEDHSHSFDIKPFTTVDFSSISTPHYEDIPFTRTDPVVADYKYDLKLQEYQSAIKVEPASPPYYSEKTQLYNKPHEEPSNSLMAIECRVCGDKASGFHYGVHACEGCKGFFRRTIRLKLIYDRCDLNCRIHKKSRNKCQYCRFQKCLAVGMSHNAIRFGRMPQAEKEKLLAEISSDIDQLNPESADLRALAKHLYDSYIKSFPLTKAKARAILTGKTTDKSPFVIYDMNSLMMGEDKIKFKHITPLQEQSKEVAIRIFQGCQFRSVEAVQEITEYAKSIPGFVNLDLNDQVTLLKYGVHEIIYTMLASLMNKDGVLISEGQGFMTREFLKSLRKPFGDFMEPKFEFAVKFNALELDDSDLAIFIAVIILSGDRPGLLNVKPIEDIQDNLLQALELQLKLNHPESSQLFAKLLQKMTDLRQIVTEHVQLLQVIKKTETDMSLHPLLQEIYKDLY
zebrafish Estrogen Receptor (ER1), esr1 (gene 259252), sequence (P57717 whole entry, looked up, the tested form may be a part): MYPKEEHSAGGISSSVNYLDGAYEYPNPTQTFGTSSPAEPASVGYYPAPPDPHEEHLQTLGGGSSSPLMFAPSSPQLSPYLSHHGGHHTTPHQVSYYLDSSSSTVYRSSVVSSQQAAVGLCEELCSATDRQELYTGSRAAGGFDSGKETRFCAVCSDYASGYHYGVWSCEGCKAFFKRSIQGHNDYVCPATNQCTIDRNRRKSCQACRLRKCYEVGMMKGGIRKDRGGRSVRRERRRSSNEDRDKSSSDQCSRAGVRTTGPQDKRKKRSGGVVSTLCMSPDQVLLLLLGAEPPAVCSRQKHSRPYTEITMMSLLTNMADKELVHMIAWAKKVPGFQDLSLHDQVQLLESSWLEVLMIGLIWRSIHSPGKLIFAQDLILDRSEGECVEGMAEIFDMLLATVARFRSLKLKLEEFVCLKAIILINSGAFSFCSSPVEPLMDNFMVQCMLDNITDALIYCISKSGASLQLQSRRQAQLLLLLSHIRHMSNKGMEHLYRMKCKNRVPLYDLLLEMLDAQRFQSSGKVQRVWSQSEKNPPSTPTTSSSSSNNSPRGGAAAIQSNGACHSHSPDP
zebrafish Thyroid Hormone Receptor beta (TRb), thrb (gene 30607), sequence (Q9PVE4 whole entry, looked up, the tested form may be a part): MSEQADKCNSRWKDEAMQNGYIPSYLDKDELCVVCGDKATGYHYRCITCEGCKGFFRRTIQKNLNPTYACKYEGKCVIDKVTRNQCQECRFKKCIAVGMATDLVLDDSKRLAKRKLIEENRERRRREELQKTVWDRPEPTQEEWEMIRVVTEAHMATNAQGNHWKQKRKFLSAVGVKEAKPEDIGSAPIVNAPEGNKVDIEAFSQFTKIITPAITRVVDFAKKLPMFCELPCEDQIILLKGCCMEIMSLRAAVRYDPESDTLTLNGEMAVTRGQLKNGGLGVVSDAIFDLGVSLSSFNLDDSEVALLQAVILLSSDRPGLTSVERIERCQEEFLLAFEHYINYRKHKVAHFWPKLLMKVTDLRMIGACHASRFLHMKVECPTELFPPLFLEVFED
GAL4 Transcription Factor (Internal Marker), GAL4 (gene 855828), sequence (P04386 whole entry, looked up, the tested form may be a part): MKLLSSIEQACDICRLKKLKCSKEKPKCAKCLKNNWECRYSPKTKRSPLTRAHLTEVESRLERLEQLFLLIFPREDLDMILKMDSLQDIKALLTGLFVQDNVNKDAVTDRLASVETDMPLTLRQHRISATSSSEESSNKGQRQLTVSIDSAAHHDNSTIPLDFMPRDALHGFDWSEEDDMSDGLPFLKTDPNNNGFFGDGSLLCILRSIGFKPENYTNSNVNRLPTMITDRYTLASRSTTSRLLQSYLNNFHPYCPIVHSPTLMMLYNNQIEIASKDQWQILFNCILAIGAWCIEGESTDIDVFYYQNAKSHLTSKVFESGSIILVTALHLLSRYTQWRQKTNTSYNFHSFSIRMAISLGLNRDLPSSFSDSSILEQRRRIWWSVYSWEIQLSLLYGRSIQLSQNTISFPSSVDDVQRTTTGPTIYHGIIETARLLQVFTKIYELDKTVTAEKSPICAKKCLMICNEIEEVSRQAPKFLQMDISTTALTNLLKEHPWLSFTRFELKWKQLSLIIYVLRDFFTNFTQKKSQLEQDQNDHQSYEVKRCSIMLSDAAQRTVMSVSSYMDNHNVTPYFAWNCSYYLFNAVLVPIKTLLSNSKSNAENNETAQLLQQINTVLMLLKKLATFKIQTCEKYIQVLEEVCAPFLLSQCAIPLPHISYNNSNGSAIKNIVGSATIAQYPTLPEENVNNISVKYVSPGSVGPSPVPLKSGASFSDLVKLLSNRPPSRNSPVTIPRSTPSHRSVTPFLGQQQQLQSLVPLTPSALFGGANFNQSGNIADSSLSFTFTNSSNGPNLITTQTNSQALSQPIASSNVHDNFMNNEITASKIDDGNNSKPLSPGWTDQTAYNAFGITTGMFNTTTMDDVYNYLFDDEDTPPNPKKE
Estrogen receptor (Homo sapiens), sequence (P03372 whole entry, looked up, the tested form may be a part): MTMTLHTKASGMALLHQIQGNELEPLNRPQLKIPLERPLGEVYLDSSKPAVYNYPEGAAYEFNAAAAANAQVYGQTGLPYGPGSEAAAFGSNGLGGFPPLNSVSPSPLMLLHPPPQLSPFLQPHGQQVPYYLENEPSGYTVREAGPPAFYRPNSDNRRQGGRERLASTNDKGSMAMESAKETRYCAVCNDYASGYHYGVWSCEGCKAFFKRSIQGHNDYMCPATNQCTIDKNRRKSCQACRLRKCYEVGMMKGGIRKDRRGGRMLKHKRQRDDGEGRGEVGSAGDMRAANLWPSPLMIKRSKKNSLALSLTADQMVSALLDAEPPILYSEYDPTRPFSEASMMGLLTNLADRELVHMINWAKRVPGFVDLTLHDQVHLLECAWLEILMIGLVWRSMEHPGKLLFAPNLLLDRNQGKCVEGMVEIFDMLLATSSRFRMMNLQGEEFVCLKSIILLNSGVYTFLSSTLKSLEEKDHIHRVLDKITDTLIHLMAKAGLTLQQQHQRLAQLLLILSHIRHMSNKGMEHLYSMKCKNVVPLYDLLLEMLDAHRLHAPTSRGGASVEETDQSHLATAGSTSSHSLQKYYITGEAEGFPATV
human Thyroid hormone Receptor beta (TRb), THRB (gene 7068), sequence (P10828 whole entry, looked up, the tested form may be a part): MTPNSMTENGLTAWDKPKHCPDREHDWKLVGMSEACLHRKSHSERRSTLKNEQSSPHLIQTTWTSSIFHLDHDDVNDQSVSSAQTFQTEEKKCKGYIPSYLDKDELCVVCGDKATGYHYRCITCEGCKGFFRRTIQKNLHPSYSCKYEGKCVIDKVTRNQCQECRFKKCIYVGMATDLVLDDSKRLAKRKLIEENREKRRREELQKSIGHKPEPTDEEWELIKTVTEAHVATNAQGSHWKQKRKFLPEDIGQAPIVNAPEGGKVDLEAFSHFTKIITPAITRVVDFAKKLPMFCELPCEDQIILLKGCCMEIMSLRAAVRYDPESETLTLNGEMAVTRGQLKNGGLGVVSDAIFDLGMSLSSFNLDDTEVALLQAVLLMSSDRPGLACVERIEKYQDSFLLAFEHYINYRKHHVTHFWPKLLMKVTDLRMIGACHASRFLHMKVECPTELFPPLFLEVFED
zebrafish Thyroid Hormone Receptor alpha (TRa), thraa (gene 30670), sequence (Q98867 whole entry, looked up, the tested form may be a part): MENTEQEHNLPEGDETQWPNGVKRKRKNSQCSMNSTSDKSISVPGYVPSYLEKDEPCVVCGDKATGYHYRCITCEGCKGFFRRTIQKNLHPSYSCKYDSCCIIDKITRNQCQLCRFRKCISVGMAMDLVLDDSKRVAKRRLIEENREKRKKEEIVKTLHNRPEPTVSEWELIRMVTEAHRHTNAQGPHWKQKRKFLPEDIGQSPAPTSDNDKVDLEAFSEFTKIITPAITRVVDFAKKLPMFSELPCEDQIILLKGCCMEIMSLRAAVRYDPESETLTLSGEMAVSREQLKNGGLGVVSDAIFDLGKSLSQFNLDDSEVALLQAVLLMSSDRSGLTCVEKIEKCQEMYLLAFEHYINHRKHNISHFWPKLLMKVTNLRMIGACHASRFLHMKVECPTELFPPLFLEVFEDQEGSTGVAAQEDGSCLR

CC(C)(c1cc(Br)c(O)c(Br)c1)c1cc(Br)c(O)c(Br)c1
inactive: [1] | [2] | [4] | [5] | [6] | [7] | [8] | [9] | [10]
active: [3] 13.9 µM

CC1(C)NC(=O)N(c2ccc([N+](=O)[O-])c(C(F)(F)F)c2)C1=O
inactive: [5] | [6] | [11] | [12] | [7] | [13] | [8] | [14] | [15]
active: [7] 43 µM | [8] 56.3 µM | [9] 128 µM and 100 µM | [14] 184 µM

Cc1c2ccccc2c(C)c2c1ccc1ccccc12
inactive: [4] | [11] | [17] | [12] | [13] | [19]
active: [3] 60.9 µM | [16] 33.2 µM | [5] 1.53 µM | [6] 24.7 µM | [7] 8.83 µM | [18] 9.02 µM | [8] 8.79 µM | [9] 23.2 µM | [20] 5.09 µM | [14] 14.3 µM | [15] 26 µM
